Source: PubChem BioAssay (National Center for Advancing Translational Sciences (NCATS))
BAZ2B inh: qHTS Assay for Inhibitors of BAZ2B; AlphaScreen BAZ2B-H3K14Ac peptide displacement; Bromodomain adjacent to zinc finger domain protein 2B (Homo sapiens), Q9UIF8; Potency, µM (doses to about 114 µM), without a hit: at the top dose activity change, negative = inhibition, most hits filed as inhibitors; 360,000 tested, 4.4% active; AID 504333, 2011; also: % is scaled to controls: 0 for no effect and ±100 for the full control effect; nearly all actives have a fitted effect of over 60% in size
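Complex of BAZ2B and biotin-H3K14Ac (50 nM apiece) forms over 30 min at RT, then faces library compounds up to 110 uM for another 30 min; AlphaScreen beads added, 20 min dark incubation, luminescence read.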
JMJD2A Tudor: qHTS Assay for Inhibitors of JMJD2A-Tudor Domain; 390,000 tested, 4.4% active; AlphaScreen JMJD2A-Tudor / H3K4me3 peptide binding; Potency, µM (top dose mostly 114 µM), for inactives: at the highest dose activity change, negative = inhibition, most hits filed as inhibitors; also: % is scaled to controls: 0 for no effect and ±100 for the full control effect; nearly all actives have a fitted effect of over 50% in size
G9a block: qHTS Assay for Inhibitors of Histone Lysine Methyltransferase G9a. Histone-lysine N-methyltransferase EHMT2 (Homo sapiens), Q96KQ7. G9a H3K9 monomethylation, AlphaScreen, 2 h. Potency, µM (titrated, usually from 102 µM), without a hit: at the top dose activity, negative = inhibition, usual class: inhibitors. 350,000 tested, 8.8% active; also: % is scaled to controls: 0 for no effect and ±100 for the full control effect; nearly all actives have a fitted effect of over 75% in size
Target sequence (Q96KQ7 913-1193 limits assumed): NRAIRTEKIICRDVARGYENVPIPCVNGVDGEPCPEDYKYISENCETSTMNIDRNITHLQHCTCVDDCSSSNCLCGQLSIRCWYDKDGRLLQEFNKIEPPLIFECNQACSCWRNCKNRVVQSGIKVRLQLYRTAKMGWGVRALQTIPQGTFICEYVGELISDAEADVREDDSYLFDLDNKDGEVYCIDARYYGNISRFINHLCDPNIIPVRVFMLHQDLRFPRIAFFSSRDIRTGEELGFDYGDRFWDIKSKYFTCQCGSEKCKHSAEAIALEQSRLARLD
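Enzyme 20 nM + cpd, 15 min RT; add b-H3K9 pep 500 nM / SAM 20 uM; 2 h RT; anti-H3K9me1 Ab 0.5 ug/mL + SA donor / anti-rabbit acceptor beads 20 ug/mL each, 10 min; AlphaScreen read.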
HP1b binding inh: HTS for Inhibitors of HP1-beta Chromodomain Interactions with Methylated Histone Tails | Chromobox protein homolog 1 (Homo sapiens), P83916 | AID 540317, 2011 | AlphaScreen HP1-beta / biotin-H3K9me3 peptide binding | Potency, µM (highest dose often 114 µM), inactives show top-dose activity change, negative = inhibition, usual class: inhibitors | 390,000 tested, 0.56% active; also: nearly all actives have a fitted effect of over 70% in size
Target sequence (P83916 whole entry, looked up): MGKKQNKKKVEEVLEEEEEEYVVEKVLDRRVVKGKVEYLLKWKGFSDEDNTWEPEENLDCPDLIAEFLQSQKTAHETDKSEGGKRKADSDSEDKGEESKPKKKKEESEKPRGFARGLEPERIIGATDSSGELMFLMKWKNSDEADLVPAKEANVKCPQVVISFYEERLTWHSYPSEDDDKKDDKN
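AlphaScreen: HP1-beta (50 nM) preformed 30 min with biotin-H3(1-18)K9me3 peptide (50 nM) in PBS pH 7.4, 0.01% Tween-20. Compound added for 30 min at RT, then streptavidin donor/nickel chelate acceptor beads (10 ug/mL) for 30 min.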
Sfp inh: qHTS Assay for Inhibitors of Bacillus subtilis Sfp phosphopantetheinyl transferase (PPTase) | 4'-phosphopantetheinyl transferase ffp (Bacillus subtilis), Q9F4F7 | Biochemical Sfp PPTase activity, qHTS | Potency, µM, inactives show largest response in the series, negative = inhibition, usual class: inhibitors | 310,000 tested, 3.5% active;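 also: the enzyme is Sfp with the accession as filed and its product quenches rhodamine fluorescence; 0% = enzyme reaction without inhibitor and -100% = no enzyme wells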
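Fluorescence-quenching assay: 15 nM Sfp-PPTase preincubated 15 min at room temperature with compound, then 5 uM rhodamine-CoA and 12.5 uM BHQ-2-labelled YbbR peptide added. Fluorescence (ex 525/em 598 nm) read at start and after 30 min; difference gives rate.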
Starred values were filed as active, the others as inactive; ? = inconclusive; · = no result shown; [ ] = remark or other dose. This is a sample that favours compounds with a hit; in the whole collection about 12% have one here. Calls follow the shape of the dose curve; as a rule, active = well fitted curve in the direction sought with a large enough effect; inconclusive = small, poorly fitted or top-dose-only effect, or another doubt; inactive = no such curve, though single readings can be large; an effect the other way counts as inactive or inconclusive. Potency is read from the fitted curve at half-maximal effect.

SMILES	BAZ2B inh	JMJD2A Tudor	G9a block	HP1b binding inh	Sfp inh
CC(C)c1nc2sc3c(=O)[nH]cnc3c2c2c1CCCC2	-3%	-16%	·	33%	15%
O=C(Cn1ncc2c(=O)oc3ccccc3c21)NCC1COc2ccccc2O1 (centres undefined)	-4%	-15%	7%	54%	5%
Cc1ccc2c(CN3C(=O)NC4(CCCCC4)C3=O)cc(=O)oc2c1C	-3%	-18%	-25%[59 µM]	4%	8%
CN(c1ccc(C(=O)N2CCCCC2)cc1)S(=O)(=O)c1cccs1	-1%	-4%	1%	-7%	21%
N#Cc1nccnc1S(=O)(=O)c1cccs1	-2%	-17%	4µM*	12%	7.1µM*
O=C(CCSc1nc2ccccc2o1)N1CCOCC1	-8%	-9%	14µM*	40%	-5%
O=C1Cc2ccccc2N1c1c(Cl)cccc1Cl	-2%	-2%	?	43%	1%
CCNC(=S)NNC(=O)c1cc(-c2cccnc2)nc2ccccc12	5%	-20%	45µM*	23%	10%
COc1ccc(O)c(-c2cc(-c3cccs3)[nH]n2)c1	71µM*	16%[11.4 µM]	10%[59 µM]	-16%	-18%
CN(C)c1ccc(O)c2c1CC1CC3[C@@H](N(C)C)C(=O)C(C(N)=O)C(=O)[C@]3(O)C(=O)C1C2=O (some centres undefined)	·	8.9µM*	·	16%	·
CCCCn1c(N)c(N(CCOC)C(=O)c2ccc(-c3ccc(Cl)cc3)o2)c(=O)[nH]c1=O	?	-14%	11µM*	6%	·
CSc1ccc2c(c1)[C@H](N1CCN(C)CC1)Cc1ccccc1S2	·	·	?	·	-28%
CC(=O)Nc1ccc(NCc2cccs2)cc1	-11%	-19%	·	23%	3%
O=C(O)CC(C(=O)OCCOc1ccccc1)N1CCOCC1 (centres undefined)	-19%	?	79µM*	12%	4%
CC1CC=C2C(C#N)=C(N)C(C#N)(C#N)C(c3cccs3)C2C1 (centres undefined)	3%	-17%	40µM*	46%	-18%
O=C(O)/C=C/C(=O)NNC(=O)c1cc(-c2ccccc2)n[nH]1	-2%	?	20µM*	25µM*	-40%
CC1=NN(c2ccc(Cl)cc2)C(=O)/C1=C\c1cccn1-c1ccc(S(N)(=O)=O)cc1	10µM*	22µM*	10µM*	?	0%
CC(C)(C)C1CCc2onc(C(=O)Nc3sc4c(c3C(N)=O)CCCC4)c2C1 (centres undefined)	0%	-25%	3.2µM*	?	·
COc1ccccc1-n1c(CCn2nc(C)c(Br)c2C)n[nH]c1=S	-4%	7.1µM*	1.1µM*	4%	?
Cc1nc2ccccn2c1C(=O)NNC(=O)Nc1cccc(C(F)(F)F)c1	-3%	-6%	·	38%	-10%
Cc1cccc(-c2oc3ccccc3c2C#CCCCCO)c1	25%	33%	·	91%	-7%
CCOC(=O)C1CCN(S(=O)(=O)CCNC(=O)c2cccc(OC)c2)CC1	-1%	-12%	18µM*	11%	·
Cc1noc(NS(=O)(=O)c2ccc(NC(=O)c3cc(=O)c4ccccc4o3)cc2)c1C	-28%	-18%	12%	25%	17%
S=c1[nH]nc(C2CCCCC2)n1Cc1ccccc1	-28%	35µM*	11µM*	18%	-4%
Cc1ccc(-n2ncc(C(=O)NCCN3CCc4ccccc4C3)c2C2CCN(C(=O)OC(C)(C)C)CC2)c(C)c1	-15%[57.1 µM]	?	?	?	·
SMILES	BAZ2B inh	JMJD2A Tudor	G9a block	HP1b binding inh	Sfp inh
N#C/C(=C/c1ccc(C(=O)O)cc1)C(=O)Nc1ccccc1	7%	-8%	?	39%	?
Oc1ccc(-c2[nH]ncc2-c2ccc(Br)cc2)c(O)c1	-10%	-25%	-13%	44%	-1%
COc1ccc(C(C(=O)OCCN(C)C)c2ccccc2)cc1 (centres undefined)	3%	-11%	-30%[59 µM]	26%	6%
COCCN1C(=O)N(C)[C@@H](c2ccccc2)C(C(C)=O)=C1C	2%	-4%	19%[59 µM]	36%	0%
CSc1nc2sc3c(c2c(=O)[nH]1)CCC3	-2%	0%	4%[59 µM]	38%	0%
O=C(Nc1cccc(-n2cccn2)c1)C1CCCN(Cc2cc3ccccc3[nH]2)C1 (centres undefined)	71µM*	?	12%[12.7 µM]	-5%	0%
COc1ccc(C=O)cc1OC1C=CCCC1 (centres undefined)	-2%	16%	33%	81%	14%
CCn1cc(Cl)c(C(=O)Nc2ccc3c(c2)OCCO3)n1	-3%	-7%	5%	22%	12%
COc1ccc(C(=O)/C=C/C(=O)N(CC(=O)NC2CCCCC2)Cc2ccccc2OC)c(O)c1	-29%	-14%[57.1 µM]	18µM*	26%	3.2µM*
O=C(NC(=S)N1CCN(c2ccc([N+](=O)[O-])cc2)CC1)c1ccco1	-12%	-7%	·	17%	21%
CC(C)(C)c1ccc(OCCCC(=O)NC2=NCCS2)cc1	13%	-14%[11.4 µM]	?	56%	5%
CC[n+]1c(/C=C2\C=C(C)CC(C)C2)sc2ccccc21 (centres undefined)	?	50µM*	?	3%	35µM*
O=S(=O)(c1cccs1)N1CN(Cc2ccco2)c2nc3ccccc3nc21	?	?	40µM*	-7%	?
COC(=O)CN1C(=O)COc2ccc(S(=O)(=O)NCc3ccc(F)cc3)cc21	-16%	-5%	17%[59 µM]	5%	15%
C/C=C\C(=O)Nc1cccc(C2=NOC3(C2)C[C@H](C(N)=O)N(C(=O)[C@H]2CCC(=O)N2)C3)c1 (some centres undefined)	1%	-6%	-3%[59 µM]	33%	9%
COc1ccc(-c2nc(CSCC(=O)N3CCc4ccccc4C3)c(C)o2)cc1OC	-6%	?	35µM*	11%	-20%
Cc1nc2ccc(Cl)cc2[nH]1	·	-8%	·	12%	·
COc1ccc(-c2cc(C)no2)cc1S(=O)(=O)N1CCN(c2ccccc2F)CC1	4%	-26%	2%	13%	16%
CCOC(=O)C1=c2s/c(=C\c3ccncc3)c(=O)n2C(N)=C(C(=O)OC)C1c1ccncc1 (centres undefined)	-16%	-25%	-48%	45%	-14%
Cc1oc(-c2ccc(Cl)cc2)cc1C(=O)/C(C#N)=C/Nc1ccccc1	-8%	-18%	28µM*	-2%	?
COc1ccc(NC(=O)CNc2cc(S(=O)(=O)N3CCOCC3)ccc2NCC2CCCO2)cc1 (centres undefined)	·	-33%	6.3µM*	21%	7%
O=C(Nc1ccccc1C(=O)Nc1ccccn1)c1cccc([N+](=O)[O-])c1	-10%	-15%	·	49%	-12%
